The panel holds about 83,000 compounds, 20% with a hit somewhere; the sample as a whole holds those more often.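 Treatment: one concentration, 48 hours, 96-well format. Scoring: percent growth, with anything below 10 considered active.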 A number with no mark means an inactive call. The source made the active and inactive calls.
Tests used:
Assay in all cases: NCI-60 one-dose screen, 48 h (100 = growth as untreated, 0 = no growth, -100 = all killed)
Conditions in all cases: 10 µM unless noted
SK-MEL-2 melanoma = test system: SK-MEL-2 melanoma
EKVX NSCLC = test system: EKVX NSCLC
SN12C renal = test system: SN12C renal
UO-31 renal = test system: UO-31 renal
TK-10 renal = test system: TK-10 renal
ACHN renal = test system: ACHN renal
CAKI-1 renal = test system: CAKI-1 renal
A498 renal = test system: A498 renal
CCRF-CEM leukemia = test system: CCRF-CEM leukemia
MOLT-4 leukemia = test system: MOLT-4 leukemia

| Compound | growth (SK-MEL-2 melanoma) | growth (EKVX NSCLC) | growth (SN12C renal) | growth (UO-31 renal) | growth (TK-10 renal) | growth (ACHN renal) | growth (CAKI-1 renal) | growth (A498 renal) | growth (CCRF-CEM leukemia) | growth (MOLT-4 leukemia) |
| --- | --- | --- | --- | --- | --- | --- | --- | --- | --- | --- |
| C=CC[Se]C(=O)Cc1c(C)n(C(=O)c2ccc(Cl)cc2)c2ccc(OC)cc12 | 8.51% (active) | -62.6% (active) | -30.4% (active) | -80% (active) | -33.5% (active) | -61% (active) | -59.3% (active) | -28.1% (active) | 10.5% | 5.11% (active) |
| N#CC1=C(N)Oc2c(c(=O)[nH]c3ccc(Cl)cc23)C12C(=O)c1ccccc1C2=O | 115% | 95.2% | 94.8% | 70.2% | 129% | 95.1% | 80.5% | 88% | 107% | 116% |
| Cc1cc(=O)n(C(=O)Nc2ccccc2Cl)c2cc(O)ccc12 | 118% | 108% | 98.5% | 76.9% | 101% | 100% | 92.3% | 109% | 93.9% | 110% |
| N#CSc1c[nH]c2cccc(/C=C/C(=O)/C=C(/C=C/c3cccc4[nH]cc(SC#N)c34)OB(F)F)c12 | -65% (active) | -10.4% (active) | -21.8% (active) | -76% (active) | -51.7% (active) | -48.9% (active) | -12.5% (active) | 28.2% | -10.9% (active) | -14.4% (active) |
| O=C1NC(=C(Cl)Cl)/C(=N\S(=O)(=O)NCc2ccccc2)N1 | 103% | 118% | 90.7% | 94.1% | 107% | 110% | 101% | 104% | 75% | 85.5% |
| Cc1ccc2c(c1)=C/C(=C\c1cc(-c3ccccc3)oc1O)C(=O)N=2 | 114% | 92.6% | 106% | 100% | 97.6% | 105% | 91.1% | 96.6% | 100% | 90.6% |
| COc1cc(OC)c(NC(=O)c2cc3ccccc3cc2O)cc1Cl | 15.4% | 38.4% | 28.1% | -10.7% (active) | 32.8% | 22.7% | 6.59% (active) | 18.8% | 26.9% | 26.9% |
| CCCC/C(CC)=N\NS(=O)(=O)c1ccc([N+](=O)[O-])cc1 | 94.6% | 102% | 102% | 83.3% | 93.4% | 104% | 96.9% | 96.3% | 87.1% | 101% |
| Cc1cccc(/C=C2\CN(C(=O)OC(C)(C)C)C/C(=C\c3cccc(C)c3)C2=O)c1 | 95.3% | 93.4% | 95.4% | 69% | 96.1% | 84% | 73.5% | 93.9% | 8.66% (active) | 51.8% |
| CCCCCCCCCc1ccc(OCCOCCOCCOCCOCCOCCOCCOCCOCCO)cc1 | 7.03% (active) | 15.5% | 13% | 12.8% | 23.1% | 18.9% | 13.6% | -5.27% (active) | -22.2% (active) | -17.6% (active) |
| O=C1/C(=C\c2ccc3nccnc3c2)SC(=S)N1CCc1ccc(O)cc1 | 97.1% | 100% | 86.9% | 49.7% | 67.8% | 94% | 78.9% | 83.1% | 79% | 106% |
| COC(=O)c1nc(-c2ccc(C)cc2)oc1S(=O)(=O)c1cccc(OC)c1 | 95.9% | 100% | 85% | 90.3% | 64.8% | 42.8% | 69.5% | 102% | -9.09% (active) | -7.44% (active) |
